G9a inh: qHTS Assay for Inhibitors of Histone Lysine Methyltransferase G9a; Histone-lysine N-methyltransferase EHMT2 (Homo sapiens), Q96KQ7; G9a H3K9 monomethylation, AlphaScreen, 2 h; Potency, µM (titrated, usually from 102 µM), inactives show at the highest dose activity, negative = inhibition, actives largely listed as inhibitors; hit rate 8.8% among 350,000; AID 504332, 2011; note: % is set by controls: 0 for no effect and ±100 for the full control effect; nearly all actives have a fitted effect of over 75% in size
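Compounds were preincubated with 20 nM G9a for 15 min, after which biotinylated H3K9 peptide (500 nM) and SAM (20 uM) started a 2 h room-temperature reaction. Monomethylated product was quantified by antibody-based AlphaScreen chemiluminescence.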
BAZ2B block: qHTS Assay for Inhibitors of BAZ2B | Bromodomain adjacent to zinc finger domain protein 2B (Homo sapiens), Q9UIF8 | Potency, µM (highest dose often 114 µM), without a hit: top-dose activity change, negative = inhibition, hits mostly inhibitors | AlphaScreen BAZ2B-H3K14Ac peptide displacement | hit rate 4.4% among 360,000; note: % is set by controls: 0 for no effect and ±100 for the full control effect; nearly all actives have a fitted effect of over 60% in size
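AlphaScreen displacement: compounds (up to 110uM) incubated 30 min at room temperature with a preformed 50 nM BAZ2B/50 nM biotinylated H3K14Ac peptide complex in PBS pH 7.4 with Tween-20. Donor and acceptor beads at 10 ug/mL final added, 20 min light-protected before reading.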
HP1b binding inh: HTS for Inhibitors of HP1-beta Chromodomain Interactions with Methylated Histone Tails; Potency, µM (doses to about 114 µM), inactives show at the highest dose activity change, negative = inhibition, actives largely listed as inhibitors; Chromobox protein homolog 1 (Homo sapiens), P83916; hit rate 0.56% among 390,000; AlphaScreen HP1-beta / biotin-H3K9me3 peptide binding; note: nearly all actives have a fitted effect of over 70% in size
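AlphaScreen: HP1-beta (50 nM) preformed 30 min with biotin-H3(1-18)K9me3 peptide (50 nM) in PBS pH 7.4, 0.01% Tween-20. Compound added for 30 min at RT, then streptavidin donor/nickel chelate acceptor beads (10 ug/mL) for 30 min.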
JMJD2A Tudor: qHTS Assay for Inhibitors of JMJD2A-Tudor Domain. AlphaScreen JMJD2A-Tudor / H3K4me3 peptide binding. hit rate 4.4% among 390,000. Lysine-specific demethylase 4A (Homo sapiens), O75164. Potency, µM (highest dose often 114 µM), for the others: at the top dose activity change, negative = inhibition, most hits filed as inhibitors. AID 504339, 2011; note: % is set by controls: 0 for no effect and ±100 for the full control effect; nearly all actives have a fitted effect of over 50% in size
L3MBTL1 block: qHTS Assay for the Inhibitors of L3MBTL1. Lethal(3)malignant brain tumor-like protein 1 (Homo sapiens), Q9Y468. AlphaScreen L3MBTL1–H3K9me1 peptide binding. Potency, µM (series often up to 57.1 µM), without a hit: top-dose activity, negative = inhibition, actives largely listed as inhibitors. hit rate 0.66% among 230,000. AID 485360, 2010; note: % is set by controls: 0 for no effect and ±100 for the full control effect; nearly all actives have a fitted effect of over 60% in size
Target sequence (Q9Y468 whole entry, looked up): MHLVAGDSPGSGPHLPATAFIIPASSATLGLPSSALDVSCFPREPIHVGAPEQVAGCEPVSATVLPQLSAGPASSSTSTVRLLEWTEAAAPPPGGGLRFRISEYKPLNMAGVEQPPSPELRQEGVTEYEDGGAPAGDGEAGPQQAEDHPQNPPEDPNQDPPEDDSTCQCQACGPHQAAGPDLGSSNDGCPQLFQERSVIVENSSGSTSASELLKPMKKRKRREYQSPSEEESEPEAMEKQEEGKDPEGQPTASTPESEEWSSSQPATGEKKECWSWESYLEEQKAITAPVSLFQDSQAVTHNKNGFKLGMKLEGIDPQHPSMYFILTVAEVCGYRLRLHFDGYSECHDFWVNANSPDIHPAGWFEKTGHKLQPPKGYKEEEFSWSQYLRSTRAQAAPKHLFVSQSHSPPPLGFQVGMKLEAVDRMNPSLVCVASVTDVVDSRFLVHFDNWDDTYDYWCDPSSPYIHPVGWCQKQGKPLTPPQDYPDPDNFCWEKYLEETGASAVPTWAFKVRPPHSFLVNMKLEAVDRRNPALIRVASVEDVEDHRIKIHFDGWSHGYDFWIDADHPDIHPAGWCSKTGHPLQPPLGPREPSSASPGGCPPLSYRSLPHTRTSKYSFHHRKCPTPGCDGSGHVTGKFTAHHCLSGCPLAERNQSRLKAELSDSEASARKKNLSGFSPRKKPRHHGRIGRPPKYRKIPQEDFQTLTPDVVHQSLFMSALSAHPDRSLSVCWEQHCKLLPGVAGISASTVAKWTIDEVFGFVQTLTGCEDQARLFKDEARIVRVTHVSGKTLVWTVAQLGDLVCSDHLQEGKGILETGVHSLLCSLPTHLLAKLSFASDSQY
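L3MBTL1 50 nM + b-AHA-H3(1-15)K9me1 75 nM, 30 min RT; compound added, 30 min RT; streptavidin donor/Ni-chelate acceptor beads 10 ug/mL each final, 30 min RT dark; AlphaScreen read.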
Active calls of the source: *; ? = inconclusive; . = no result shown; ! = not confirmed by another sample; [ ] = remark or other dose. Only some compounds are listed: those with a hit (about 11% of all), similar ones and a draw of the others. Calls come from the whole dose curve; as a rule, active = well fitted inhibition curve with a large enough effect; inconclusive = small, poorly fitted or top-dose-only effect; inactive = no such curve, though single readings can be large or run the other way. Potency is the fitted concentration of half-maximal effect.

SMILES	G9a inh	BAZ2B block	HP1b binding inh	JMJD2A Tudor	L3MBTL1 block
O=C1CC2OCC=C3CN4CC[C@@]56c7ccccc7N1C5C2C3CC46 (stereo partly specified)	-31.8%[2.33 µM]	.	.	.	.
CN1C(=O)C(=Cc2ccccc2OCc2ccc(Cl)cc2)C(=O)N(C)C1=O	-13.5%[59 µM]	8.7%	24.1%	3.7%	1.3%
CC1=NN=C(c2ccc(N)cc2)c2cc3c(cc2C1)OCO3	7.52µM*!	?	22.9%	?	-3.8%
COc1ccc(-c2nc3ccccc3c(=O)n2-c2ccc(OC)cc2)cc1	-2.9%[0.501 µM]	-5.2%	27.7%	-12.0%	-0.7%
O=C1OC(=O)c2c(Br)c(Br)c(Br)c(Br)c21	-23.5%[0.501 µM]	?	45.8%	?	-5.3%
CC1(c2ccc(Cl)cc2Cl)OCC(Cn2cncn2)O1 (stereo unspecified)	?	70.8µM*	-2.5%	-15.5%	1.2%
Cc1cc(/C=C2\C(=O)NC(=O)N(c3ccc(Cl)cc3)C2=O)c(C)n1-c1sc2c(c1C#N)CCCC2	?	?	0.3%	-34.5%	-17.0%
Oc1cc(Cl)cc(Cl)c1Cl	8.2%[0.501 µM]	-0.8%	28.5%	-16.6%	2.2%
O=C1Nc2cc(C(=O)N3CCC4(CC3)OCCO4)ccc2NC1CSCc1cccc(F)c1 (stereo unspecified)	7.08µM*	-22.0%	.	.	.
CC(C)c1ccc(N2C(=O)NC(=O)/C(=C/c3cnc(-c4ccccc4)nc3)C2=O)cc1	3.55µM*	?	-4.9%	89.1µM*	-13.9%
CC(=O)O[C@H]1C[C@@H](O[C@@H]2[C@H](C)O[C@H](O[C@@H]3[C@H](C)O[C@H](O[C@@H]4CC[C@@]5(C)[C@@H](CC[C@]6(C)[C@]5(C)C[C@H](O)[C@]5(C)[C@@H](C7=CC(=O)OC7)CC[C@@]56O)C4)C[C@@H]3O)C[C@@H]2O)O[C@@H](C)[C@H]1O[C@H]1O[C@@H](CO)[C@@H](O)[C@@H](O)[C@@H]1O	17.6%[21.5 µM]	.	.	.	.
COc1ccc(C(=O)CC2(CC(=O)c3ccc(OC)cc3)C(=O)N(C)C(=O)N(C)C2=O)cc1	39.8µM*	1.1%	37.2%	-4.3%	.
Cc1cccc(-c2nc(CN3C(=O)CN=C(c4ccccc4)c4ccccc43)c(C)o2)c1	?	22.4µM*	-21.0%	?	.
O=C(COc1ccc2ccccc2c1)N1CCN(Cc2c[nH]c3ccccc23)CC1	?	50.1µM*	?	8.91µM*	-12.1%
N[C@@]1(C(=O)O)CC[C@@H](C(=O)O)C1	29.9µM*!	-1.2%	-16.1%	50.1µM*	0.1%
CC1(C)NCCN2C(=O)CSC21 (stereo unspecified)	79.4µM*	-21.6%	53.2%	-9.0%	.
Cc1ccc(N)c(C(=O)c2ccc(Br)cc2)c1	15.8µM*	39.8µM*	?	28.2µM*	.
Oc1ccc2c3c1O[C@H]1[C@@H](O)CC[C@]4(O)[C@H](C2)N(CC2CCC2)CC[C@@]314	20.7%[21.5 µM]	.	.	.	.
O=C1NC(=O)C(Nc2ccc(Cl)c(Cl)c2)C(=O)N1	.	.	12.9%	31.6µM*	.
O=C(CN1CCOCC1)Nc1ccc(Br)cc1C(=O)c1ccccc1	-7.2%[59 µM]	0.8%	7.8%	-10.5%	6.9%
C/C(=C\c1csc(C)n1)[C@@H]1C[C@@H]2O[C@]2(C)CCC[C@H](C)[C@H](O)[C@@H](C)C(=O)C(C)(C)[C@@H](O)CC(=O)O1	6.7%[12.7 µM]	.	.	.	.
CNC[C@H](O)c1ccc(O)c(OC)c1	-9.2%[21.5 µM]	.	.	.	.
CCCCn1c(C)c(C(=O)O)c2cc(OC)ccc21	-7.5%[59 µM]	-8.7%	13.0%	-15.7%	-1.6%
O=C(N=Nc1c(O)[nH]c(=O)[nH]c1=O)C1COc2cc3ccccc3cc2O1 (stereo unspecified)	50.1µM*	?	-15.7%	-15.0%[11.4 µM]	?
Cc1ccc(/C=C2/C(=O)NC(=O)N(Cc3ccc(F)cc3)C2=O)o1	.	-15.9%	.	.	.
SMILES	G9a inh	BAZ2B block	HP1b binding inh	JMJD2A Tudor	L3MBTL1 block
CCN(CCCl)c1cc(CN(C)C)cc(NC(=O)c2ccc(C(=O)Nc3cc(CN(C)C)cc(N(CC)CCCl)c3)cc2)c1	.	.	10µM*	12.6µM*	.
CCC(C)N1CCN(C(=O)COc2ccc3ccccc3c2)CC1 (stereo unspecified)	1.78µM*	17.8µM*	50.1µM*	2.82µM*	.
c1ccc2c(c1)c1cccc3ccc4cccc2c4c31	5.6%[0.501 µM]	-3.3%	29.9%	-17.9%	9.2%
O=C(O)c1sccc1Oc1ccc(F)cc1[N+](=O)[O-]	35.5µM*	?	20.6%	-19.9%	.
COc1ccc(N2CCN(c3ncnc4c3nc3n4CCCCC3)CC2)cc1	11.2µM*	?	-13.4%	?	.
CN1C(=O)/C(=C\c2ccc(N3CCCCCC3)cc2)C(=O)NC1=S	28.2µM*	?	-3.4%	?	-15.3%
CCOc1ccc(Nc2c(S(=O)(=O)c3ccc(C)cc3)cnc3ccc(F)cc23)cc1	10µM*	-37.3%	4.9%	-30.5%	.
CN1CCC(n2nccc2N)CC1	-0.5%[12.7 µM]	-9.1%	23.3%	2.0%	.
CN1CCC2(CC1)CCN(C(=O)Oc1ccccc1)CC2	4.3%[12.7 µM]	.	.	.	.
COC(=O)CSC1=NN1c1cc(C)nc(N)n1	50.1µM*	1.8%	49.3%	-9.2%	6.1%
Cc1ccc(/C=C2\C(=O)NC(=O)N(Cc3ccccc3Cl)C2=O)o1	12.6µM*	31.6µM*	16.7%	-13.6%	-25.1%
CNc1ccc2oc(C[C@H]3O[C@@]4(CC[C@H]3C)O[C@H]([C@H](C)C(=O)c3ccc[nH]3)[C@H](C)C[C@H]4C)nc2c1C(=O)O	-20.1%[59 µM]	-10.4%	17.4%	?	.
c1ccc(N2CCC3(CCNCC3)CC2)nc1	-4.1%[12.7 µM]	.	.	.	.
CCOC(=O)c1c(C)[nH]c(C)c1S(=O)(=O)NCC(=O)N1CCN(c2cc(Cl)ccc2C)CC1	?	?	5.4%	?	.
CCCCn1c(-c2nn(C)cc2Cl)n[nH]c1=S	12.6µM*	-2.1%[57.1 µM]	3.3%	7.94µM*	-8.8%
NC(=O)C[N+]1(CC#CC(O)(c2ccccc2)c2ccccc2)CCCC1	35.5µM*	-3.1%	21.6%	31.6µM*	.
Cc1cccc(CN2CCc3nc(N4CCN(c5ccccn5)CC4)ncc3C2)c1	?	50.1µM*	6.1%	79.4µM*	.
COc1ccc(CCNCc2ccncc2)cc1	?	56.2µM*	?	1.26µM*	.
CC(=O)Nc1ccc(C=C2C(=O)NC(=O)NC2=O)cc1	.	.	40.1%	-9.0%	.
COc1cccc(NC(=O)c2cccn(Cc3ccccc3C)c2=O)c1	35.8%[59 µM]	-4.4%	27.1%[57 µM]	-10.3%	.
Cc1cccc(C)c1OCc1n[nH]c(=S)n1N	1.78µM*	?	-17.8%	17.8µM*	3.2%
